High-throughput results: PubChem BioAssay, National Center for Advancing Translational Sciences (NCATS)
SARS PLpro yeast: qHTS of Yeast-based Assay for SARS-CoV PLP | S. cerevisiae expressing SARS-CoV PLpro, growth rescue | Potency, µM (top dose mostly 32.9 µM), without a hit: at the top dose activity, positive = growth rescue, hits mostly activators | 330,000 tested, 0.19% active | AID 485353, 2010; calls by dose curve; further: 0% is about no effect; nearly all actives have a fitted effect of over 55% in size
NS1 function inh: qHTS Assay for Inhibitors of Influenza NS1 Protein Function | Potency, µM (doses to about 46.1 µM), without a hit: top-dose activity, positive = more growth | AID 2326, 2010 | 270,000 tested, 0.4% active; calls by dose curve; further: actives are rising curves; nearly all actives have a fitted effect of over 50% in size
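A cell-based growth assay was used: compounds that relieve NS1-induced slow growth of budding yeast raise OD600. Assay medium was yeast nitrogen base with ammonium sulphate and -URA supplement, pH 6.0, with 2% galactose.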
Pf growth 96h: Primary qHTS for delayed death inhibitors of the malarial parasite plastid, 96 hour incubation. P. falciparum luciferase reporter growth, 96 h. AID 504834, 2011. 320,000 tested, 6.9% active. Potency, µM (doses to about 28.7 µM), for inactives: at the highest dose activity change, negative = inhibition, hits mostly inhibitors; further: on the % scale 0 is the no-effect control and ±100 the full control effect
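Parasite growth measured via integrated firefly luciferase reporter in P. falciparum. Infected erythrocytes at 2% hematocrit, 0.05% parasitemia final were treated 96 hours at 37 C under 5% CO2, and luminescence was read.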
Pf growth 48h: Primary qHTS for delayed death inhibitors of the malarial parasite plastid, 48 hour incubation. P. falciparum luciferase growth in erythrocytes, 48 h. Potency, µM (titrated, usually from 28.7 µM), for the others: at the highest dose activity change, negative = inhibition, hits mostly inhibitors. 310,000 tested, 5.9% active. AID 504832, 2011; further: on the % scale 0 is the no-effect control and ±100 the full control effect
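Luciferase-expressing parasites in RBCs, 2% Hct / 0.1% parasitemia final; RPMI 1640 + 0.5% Albumax; 37 C, 5% CO2, one generation; luminescence read-out, lower signal = inhibition.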
Starred values were filed as active, the others as inactive; ? = inconclusive; · = no result shown; ! = not active in a repeat. A selection: hits, their analogues and other compounds. The true share with any hit is near 10%. Unless noted, the call rests on the fitted dose curve; in most records, active means well fitted inhibition curve with a large enough effect; inconclusive means small, poorly fitted or top-dose-only effect, or another doubt; inactive means no such curve, though single readings can be large or run the other way. Potency means the concentration at half of the fitted maximal effect.

SMILES	SARS PLpro yeast	NS1 function inh	Pf growth 96h	Pf growth 48h
COc1ccccc1CC(=O)Nc1ccc(-c2noc(COc3cccc(C)c3C)n2)cc1	-0.1%	8.7%	14.7µM*	·
C=C(C)c1cccc(C(C)(C)NC(=O)NCc2ccncc2)c1	0.1%	1.1%	?	13.1µM*
CCCc1nc2ccccc2c(=O)n1/N=C/c1ccc(O)cc1O	13.7%	-37.8%	?	0.3%
CC1CN2C(c3ccc(Cl)cc3)=CSC2=N1 (stereo not drawn)	0.4%	21.3%	?	179.5%
CSc1nc(-c2ccccc2)nc(C(C)C)n1	-0.9%	·	-4.1%	40.3%
CCn1c(CNC(=O)c2ccco2)nnc1SCC(=O)Nc1cc(F)ccc1C	1.9%	5.3%	29.2%	11.7%
O=C(NCc1ccc(F)cc1)C(c1ccccc1)N(CC1CCCO1)C(=O)Cn1nnc2ccccc21 (stereo not drawn)	18.0%	-2.2%	?	8.28µM*
O=[N+]([O-])c1ccc(S(=O)(=O)Nc2nnc(C(F)(F)F)s2)cc1	-1.4%	8.7%	10.4µM*	22.3%
Cc1sc(=NC(=O)c2ccco2)n(C)c1-c1ccc(Cl)cc1	-10.9%	-14.1%	10.4µM*	?
CCOc1ccc(CN2CCN(C(=O)Cc3ccccc3)CC2)cc1	5.1%	11.5%	6.57µM*	-0.6%
CC(=O)Nc1nonc1-n1nnc(C(=O)NCc2ccccc2)c1C	3.1%	7.6%	2.33µM*	-28.1%
Cc1cc(=O)c(C(=O)Nc2cccc(C(=O)NC3CC3)c2)nn1-c1ccccc1Cl	1.7%	·	7.38µM*	?
O=C(NCCCNC(=O)c1cnccn1)c1cccc(Cl)c1	2.7%	-1.9%	12.2%	-13.6%
CN1CCN(c2ccccc2NC(=O)c2cccc([N+](=O)[O-])c2)CC1	-1.1%	4.4%	43.3%	-19.1%
CCOc1ccc(-c2nnn(CC(=O)c3ccc4c(c3)OCCO4)n2)cc1	1.0%	-6.1%	?	-14.4%
N#Cc1c(SCC(=O)N2CCCCC2)nsc1SCC(=O)N1CCCCC1	-0.8%	-8.9%	0.0%	14.7µM*
O=[N+]([O-])c1cccc(-c2c[n+]3c(n2-c2ccccc2)SCC3)c1	-6.9%	·	1.04µM*	1.04µM*
O=C1CCC/C(=N/Nc2ccc(Cl)cc2)C1	-0.7%	·	11.7µM*	?
Cc1cc(NC(=O)CSc2nnc(-c3ccccc3)o2)no1	0.0%	·	11.7µM*	?
CCN(CC(=O)Nc1c(F)cccc1F)C(=O)C1CCN(S(=O)(=O)c2ccc(C)cc2C)CC1	1.6%	·	?	?
CC(C)(C)c1ccc(C(=O)Nc2ccc(N3CCOCC3)cc2)cc1	4.7%	-2.8%	?	·
O=C(NCCN1CCCCC1)/C(=C/c1ccco1)NC(=O)c1ccccc1	2.0%	4.5%	6.57µM*	1.6%
O=C(Nc1cnn(C23CC4CC(CC(C4)C2)C3)c1)c1cc(-c2ccccc2)on1	3.9%	-2.8%	·	10.4µM*
CCN1CCCc2cc(CN(CCN3CCOCC3)C(=S)Nc3ccccc3C)ccc21	0.1%	·	?	-10.7%
CCc1ccc(OCC(=O)OC(C)C(=O)Nc2ccc(Cl)cn2)cc1 (stereo not drawn)	-7.1%	·	-21.7%	?
SMILES	SARS PLpro yeast	NS1 function inh	Pf growth 96h	Pf growth 48h
CN(c1ccccc1)S(=O)(=O)c1cccc(NC(=O)c2nn(C)c(=O)c3ccccc23)c1	2.8%	·	?	?
COc1ccccc1N(CC(=O)Nc1cc(C)on1)S(=O)(=O)c1cccc(C(F)(F)F)c1	0.8%	·	?	13.1µM*
COc1ccc(N2CCN(S(=O)(=O)c3ccc(OC)c(C(=O)N4CCOCC4)c3)CC2)cc1	-11.8%	-19.4%	17.4%	0.0%
C/C(=N\NC(=S)NCc1ccccc1)c1ccc(C(C)(C)C)cc1	?	8.1%	?	9.28µM*
COc1ccc(C2c3c(ncn(Cc4ccco4)c3=N)Oc3ccc4ccccc4c32)cc1 (stereo not drawn)	-3.1%	?	?	?
OCC[C@H]1C[C@H](O)[C@@H](O)[C@]2(OCc3ccccc32)O1	-0.1%	·	2.6%	?
O=C(COC(=O)c1cc(S(=O)(=O)N2CCOCC2)cs1)c1ccccc1	-1.2%	-1.7%	9.28µM*	18.8%
CN1CCN(c2ccccc2NC(=O)c2ccc(OCc3ccccc3)cc2)CC1	-2.5%	-10.1%	13.1µM*	7.38µM*
